Source: PubChem
IMPase Li cell: membrane-permeable IMPase blocker, potentiated with lithium | AID 1457 | Potency, µM (doses to about 59.4 µM), for inactives: at the highest dose activity, negative = IMPase inhibition, usual class: inhibitors | CHO-M1 cells, IP1 TR-FRET (IP-One), carbachol + lithium | actives 0.35% (n = 210,000);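 further: IP1 builds up when IMPase is blocked and the TR-FRET signal falls; potency means the concentration at half of the fitted maximal effect; plate controls were basal vehicle for no effect and high inhibitor control for full effect; nearly all actives have a fitted effect of over 50% in size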
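CHO cells stably expressing M1 receptor (2000/well, cultured 16–30 h) treated 30 min at 37C with compound plus low lithium. Cytosolic IP1 by TR-FRET (665/620 ratio and 620 channel) after 10 min lysis; AC50 by Hill fit.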
ALDH1A1 inh: ALDH1A1 (human) enzyme inhibition; Purified ALDH1A1, NADH fluorescence, propionaldehyde substrate; Potency, µM (doses to about 75.3 µM), for the others: at the top dose activity, negative = inhibition, most hits filed as inhibitors; actives 7.3% (n = 220,000); active means well fitted inhibition curve with a large enough effect, not every such curve was filed as active; inconclusive means small, poorly fitted or top-dose-only effect, or another doubt; inactive means no such curve, though single readings can be large or run the other way;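 further: potency means the concentration at half of the fitted maximal effect; plate controls were no enzyme wells and a reference inhibitor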
Target sequence (P00352 whole entry, looked up): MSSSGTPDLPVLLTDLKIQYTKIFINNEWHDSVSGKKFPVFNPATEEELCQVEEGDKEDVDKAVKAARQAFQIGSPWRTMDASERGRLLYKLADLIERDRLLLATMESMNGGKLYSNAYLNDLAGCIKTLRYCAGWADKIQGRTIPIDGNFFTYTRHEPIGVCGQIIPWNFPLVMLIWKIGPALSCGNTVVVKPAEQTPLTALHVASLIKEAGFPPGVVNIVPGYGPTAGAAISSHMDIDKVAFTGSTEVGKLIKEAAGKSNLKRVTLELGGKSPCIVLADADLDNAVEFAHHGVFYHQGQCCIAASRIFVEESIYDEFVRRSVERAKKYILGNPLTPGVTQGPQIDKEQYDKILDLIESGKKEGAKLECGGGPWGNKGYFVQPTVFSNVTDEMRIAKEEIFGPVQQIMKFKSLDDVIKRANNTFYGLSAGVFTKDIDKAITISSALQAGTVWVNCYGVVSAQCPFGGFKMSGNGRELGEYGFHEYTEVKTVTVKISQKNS
HttQ103 aggreg: inhibitors of mutant huntingtin aggregate formation in PC12 cells; actives 1.1% (n = 220,000); AID 1688; PC12 HttQ103-GFP aggregates, Acumen cytometry, 40 h; Potency, µM (series often up to 46.1 µM), for the others: top-dose activity change, negative = inhibition, most hits filed as inhibitors; further: potency means the concentration at half of the fitted maximal effect; on the % scale 0 is the no-effect control and ±100 the full control effect; nearly all actives have a fitted effect of over 60% in size
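Ecdysone-promoter PC12 model expressing HTT exon 1 Q103 fused to GFP, induced by tebufenozide at 100 nM final. Compounds titrated; aggregates sized 1–25 µm scored on a 488 nm laser cytometer.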
HTT ATP protect: Huntington cell model cytoprotection by ATP luminescence; PC12 HTT-Q103 induced, cytoprotection, ATP luminescence, 40 h; Potency, µM (highest dose often 56.4 µM), for the others: cytoprotection (ATP increase), hits mostly activators; actives 0.14% (n = 230,000); further: potency means the concentration at half of the fitted maximal effect; % of control where 0% means no effect; nearly all actives have a fitted effect of over 45% in size
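Cells were plated at 1500 per well in phenol red-free DMEM with 5% equine and 5% calf serum. Tebufenozide (100 nM final) and compounds were added, then ATPlite reagent, and luminescence was read.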
IMPase cell inh: IMPase inhibition in cells; inhibition (IP1 accumulation), % at 46.1 µM; P97697; 120,000 tested, under 10 active; CHO-M1 cells, IP1 accumulation, HTRF TR-FRET ratio; AID 901; active means well fitted curve in the direction sought with a large enough effect in the signal ratio, not every such curve was filed as active; inconclusive means small, poorly fitted or top-dose-only effect, or a change in a side signal; inactive means no such curve, though single readings can be large or run the other way; the % refers to the signal ratio;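 further: cells stimulated with carbachol in lithium chloride buffer; plate controls were DMSO basal wells for no effect and reference inhibitor wells for full effect; higher means more IMPase inhibition seen as more IP1 and lower FRET ratio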
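Seeded CHO-M1 cells were dosed with compound at up to 46 uM, stimulated with carbachol for 30 min, then lysed in IP-One detection reagents. Higher IP1 lowers the TR-FRET signal.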
HPGD block: blocks human HPGD enzyme activity | P15428 | purified HPGD, NADH fluorescence kinetic, PGE2 substrate | Potency, µM, for inactives: top-dose activity change, negative = inhibition, usual class: inhibitors | actives 4.3% (n = 150,000) | AID 894; active means well fitted inhibition curve with a large enough effect, not every such curve was filed as active; inconclusive means small, poorly fitted or top-dose-only effect, or another doubt; inactive means no such curve, though single readings can be large or run the other way; further: potency means the concentration at half of the fitted maximal effect; on the % scale 0 is the no-effect control and ±100 the full control effect
Target sequence (P15428 whole entry, looked up): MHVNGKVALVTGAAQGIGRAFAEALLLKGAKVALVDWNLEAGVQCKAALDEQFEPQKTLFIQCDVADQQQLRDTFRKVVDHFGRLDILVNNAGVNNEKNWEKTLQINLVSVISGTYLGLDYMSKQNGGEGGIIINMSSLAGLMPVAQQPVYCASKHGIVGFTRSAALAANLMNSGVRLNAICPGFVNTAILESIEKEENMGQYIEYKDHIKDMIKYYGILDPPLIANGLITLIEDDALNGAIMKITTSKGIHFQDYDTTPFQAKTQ
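20 nM HPGD preincubated 15 min at room temperature with compound in 50 mM Tris-HCl pH 8, 0.01% Tween 20. Started with 1 mM NAD+ and 30 uM prostaglandin E2; NADH fluorescence (360/450 nm) read 5 times over 30-s intervals, last minus first.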
Numbers without * were called inactive; ? = inconclusive; nt = no result shown; [ ] = another dose, or the depositor's remark. Sampled rows, rich in hits. Any-hit rate of the full collection: about 9.4%. Unless noted, the call rests on the fitted dose curve; in most records, active means well fitted curve in the direction sought with a large enough effect; inconclusive means small, poorly fitted or top-dose-only effect, or another doubt; inactive means no such curve, though single readings can be large; an effect the other way counts as inactive or inconclusive.

SMILES | IMPase Li cell | ALDH1A1 inh | HttQ103 aggreg | HTT ATP protect | IMPase cell inh | HPGD block
Cc1ccc2nc(N)[nH]c(=O)c2c1Sc1ccncc1 | nt | nt | -3% | -36% | nt | nt
CC1(C)CC(=O)C(C=NCCN2CCN(C3CC(=O)N(c4cccc(Br)c4)C3=O)CC2)=C(O)C1 (centres undefined) | -4% | 25µM* | 2% | -3% | nt | nt
COC(=O)C1=C(C(=O)OC)[C@@H]2N(Cc3ccccc3)c3ccccc3[C@@]23C[C@@H](C(=O)OC)N(S(=O)(=O)c2cccs2)C3=N1 | 2% | -14%[13.5 µM] | nt | -12%[10 µM] | nt | -12%
CC(/C=C/c1ccco1)=N\NC(=O)COc1ccc(C)c(C)c1 | 3% | 3.5µM* | 13%[9.22 µM] | -5%[10 µM] | nt | nt
CCOC(=O)NC1(C(F)(F)F)NC(=O)N(c2ccc(C)c(C)c2)C1=O (centres undefined) | nt | nt | nt | nt | -11 | nt
COc1ccccc1N1C(=O)CSC1=NC(=O)c1ccccc1 | nt | -2% | 5%[9.22 µM] | 14%[10 µM] | nt | nt
O=C(CSc1nnnn1-c1cccc2c1CCCC2)N1CCCCC1 | 2% | 32µM* | -21% | 34%[10 µM] | -3 | ?
COc1ccc2[nH]c3c(=S)nc[nH]c3c2c1 | 2.8µM* | ? | 5%[9.22 µM] | 20%[10 µM] | nt | nt
Cc1ccc(-n2nc3c(=S)[nH]nc(C)c3c2C)cc1 | 4.5µM* | -2% | -1% | 14%[10 µM] | ? | -10%
COc1ccc(S(=O)(=O)Nc2cc3c4c(oc3c3ccccc23)CCCC4=O)cc1 | 18%[38.3 µM] | 7.9µM* | -3% | -17% | 11 | 1%
NCCNc1ncnc2ccc(Cl)cc12 | 9% | -7%[13.5 µM] | nt | -3%[10 µM] | nt | -12%
COc1ccc2c(c1)S/C(=C\C(=O)c1ccncc1)N2C | ? | 14µM* | 20% | 7% | 12 | 28µM*
O=C(COc1ccc(Br)cc1Cl)NC(=S)N1CCc2ccccc21 | -4% | ? | 9% | nt | nt | ?
COc1ccc(C2(CNC(=O)/C=C\c3ccco3)CCCC2)cc1OC | 21%[38.3 µM] | 3.5µM* | ? | 3%[10 µM] | 4[1.84 µM] | ?
COc1ccc(OC)c(C2C(C#N)=C(N)Oc3c2c(C)nn3-c2cccc(Cl)c2)c1 (centres undefined) | 4%[38.3 µM] | ? | ? | 13% | -4 | -25%
CCc1c2c(nc3cccc(SC)c13)COC2 | -12% | ? | nt | -76% | nt | ?
O=C(CSc1nnnn1-c1ccccc1)Nc1ccc(Cl)cn1 | 25%[38.3 µM] | 2.2µM* | 10% | -8%[0.074 µM] | 5 | -3%
CC(C)C[C@@H](CC(=O)N[C@H](CC(=O)N[C@@H]1CCNC[C@H]1C(=O)N[C@H](CC(=O)N[C@@H](CCC(=O)O)CC(=O)O)Cc1ccccc1)C(C)C)NC(=O)[C@@H]1CNCC[C@H]1N | 18% | 2% | nt | -33% | nt | -3%
COc1cc2c(C(=O)N3CCN(C)CC3)c(C)n(-c3ccccc3)c2cc1Br | -25%[38.3 µM] | ? | 7% | -16% | -1 | -26%
Cc1ccc(-c2nnc(Nc3ccc(OCC(N)=O)cc3)c3ccccc23)cc1S(=O)(=O)N(C)C | nt | nt | nt | nt | 0 | nt
O=C1CCCC=C1[C@@H](O)CCOCc1ccccc1 | nt | -6%[13.5 µM] | nt | -5%[10 µM] | nt | nt
CCCCN1C(=O)C(O)(CC(=O)c2ccco2)c2cc(Br)ccc21 (centres undefined) | 4% | 8.9µM* | 7% | 32%[10 µM] | 4 | 2%
COc1ccc(NCC(=O)n2c(C)c(C)c3ccccc32)cc1 | 3% | 7.9µM* | -2% | -53% | nt | nt
O=C1CN(S(=O)(=O)c2cc(Cl)ccc2Cl)CCN1 | 2% | 1% | 2% | -26% | nt | nt
COc1ccccc1OCC(=O)Nc1ccc2c(c1)C(=O)N(CC1CCCO1)C2=O (centres undefined) | 4% | 4.5µM* | -5% | 3%[10 µM] | nt | nt
SMILES | IMPase Li cell | ALDH1A1 inh | HttQ103 aggreg | HTT ATP protect | IMPase cell inh | HPGD block
CCCCCC(=O)Nc1cc2[nH]c(=O)cc(COC)c2cc1C | 11µM* | ? | 10% | -16% | 5 | ?
CC(=O)O[C@]1(C)CC[C@]23CC1C(C)(C)C2CC[C@@H]3C (some centres undefined) | -2% | -5% | nt | nt | nt | -2%
N#CC1=C2SCC(O)(c3ccccc3)N2C(=O)CC1c1ccccc1F (centres undefined) | -11%[38.3 µM] | ? | -15%[9.22 µM] | -80% | 5 | -15%
C=CCOC(=O)N[C@H](/C(C(=O)OC)=C(\C)NCc1ccccc1)c1cccc(OC)c1 | 14% | 3% | nt | -29% | nt | -8%
COc1cc(/C=C/C(=O)N2CCCN(C(=O)/C=C/c3cc(OC)c(OC)c(OC)c3)CC2)cc(OC)c1OC | 8% | -11% | 26% | -48% | nt | nt
CCCn1c(CN2CCN(C(=O)c3ccco3)CC2)nc2c1c(=O)n(C)c(=O)n2C | 28%[38.3 µM] | -7% | -22% | 10%[10 µM] | -2 | -6%
COc1ccc(N(CC(=O)NC2CCCC2)C(=O)Cn2nnc(-c3ccc(C)cc3)n2)cc1 | 13% | 10% | -31% | -10%[10 µM] | -3 | 2%
CN(C)C=Nc1ncc2c3ccccc3n(CCN(C)C)c2c1C#N | -4%[38.3 µM] | ? | 2.8µM* | -28%[0.074 µM] | 6 | ?
Cc1cccc(N2CCN(CCNC(=O)Nc3ccc(Cl)cc3)CC2)c1C | nt | nt | nt | nt | 7 | nt
CCOC(=O)C1CCCN(C2CC(=O)N(c3ccc(C)cc3)C2=O)C1 (centres undefined) | 24%[38.3 µM] | -8% | -1% | -4% | -2 | -5%
c1nc2sc3c(c2c2nnnn12)CCCC3 | 14%[38.3 µM] | ? | 10µM* | 6%[1.9 µM] | -10 | ?
CC(C)(C)C1CCc2oc3ccc(NS(=O)(=O)c4cc(Cl)ccc4Cl)cc3c2C1 (centres undefined) | nt | nt | nt | nt | 0 | nt
O=S(=O)(N/N=C/c1ccc(OC2CSC2)cc1)c1ccccc1 | -4% | ? | -1% | 2%[10 µM] | 3 | -12%
Cn1c(C(=O)N2CCCc3ccccc32)cc2sccc21 | -12%[38.3 µM] | 7.9µM* | 5% | 0% | -6 | 16µM*
Cc1ccc(C(=O)C(C)N(C(=O)c2ccc(Cl)cc2Cl)N2C(=O)CCCC2=O)cc1 (centres undefined) | 3% | -1% | 11µM* | -34%[1.9 µM] | nt | nt
COC1=C(c2ccccc2)C(=O)c2ccccc2C1=O | 1% | ? | ? | nt | nt | -7%
CC1CC(C)CN(C(=O)COC(=O)CCc2nc3ccccc3c(=O)[nH]2)C1 (centres undefined) | -8% | 3.5µM* | 0% | 9%[10 µM] | nt | -9%
NS(=O)(=O)c1cccc(NC(=O)CN2CCc3ccccc32)c1 | 3% | 7.9µM* | -2% | -6% | nt | nt
Cc1[nH]n(-c2ccccc2)c(=O)c1C(c1cccc([N+](=O)[O-])c1)c1c(C)[nH]n(-c2ccccc2)c1=O | 4% | ? | -5% | 7%[10 µM] | nt | 32µM*
CN(C)c1ccc(CN(C(=O)c2ccco2)C2CCS(=O)(=O)C2)cc1 (centres undefined) | 1%[38.3 µM] | 7.1µM* | 10% | -18%[0.074 µM] | 6 | -11%
COC(=O)c1c(N)n(-c2ccc(OC)c(OC)c2)c2nc3ccccc3nc12 | nt | nt | nt | nt | 9 | nt
